Only a selection was taken, and hits are over-represented in it overall.
Pf Dd2 growth: blocks in vitro growth of P. falciparum Dd2. P. falciparum Dd2 growth, SYBR Green, 72 h. 4.3% of 120,000 active. AID 1347417. Potency, µM (top dose mostly 28.9 µM), without a hit: at the top dose activity, negative = inhibition, actives largely listed as inhibitors; active = well fitted inhibition curve with a large enough effect;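 note: plate controls were DMSO vehicle for no effect and reference drug for full effect; nearly all actives have a fitted effect of over 65% in size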
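Readout: SYBR Green fluorescence, 485 nm excitation, 535 nm emission, after ~16 h lysis at 37C. Before that, Dd2-infected red cells (2.5% hematocrit) grew 72 h with compound, 29 uM top final concentration.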
* hit, by the source's call; i = inactive; [ ] = dose if it differs, or a comment. Potency is the fitted concentration of half-maximal effect.

SMILES	Pf Dd2 growth
CN(Cc1cccc(C(F)(F)F)c1)C(=O)c1ccccc1	i
COC(=O)c1ccc2c(c1)nc1n2[C@@H](CNC(C)=O)COC1	24%[44.1 µM]
CC(C)Oc1cccc2c1c(NC(=O)C1CCCO1)nn2Cc1ccccc1 (stereo not drawn)	i
O=C(NCCc1noc(C2CC2)n1)C1CCC1	17%
Cc1cc(=O)n(CC(=O)Nc2cc(F)ccc2F)c(-c2ccccc2)n1	i
CCN1c2cc(C(=O)Nc3cccc(C(F)(F)F)c3)ccc2C(=O)N2CCCC21 (stereo not drawn)	158%
CSc1ccc(-c2ccc3c(c2)C(=O)N2CC[C@H](NC(=O)C4CCCC4)[C@H]2C(=O)N3)cc1	i
O=C(Cc1ccc(Cl)cc1)N1CCC(c2n[nH]c(=O)n2-c2ccccc2)CC1	i
COc1ccc(-n2cc(C(=O)Nc3cc(F)ccc3F)c3ccccc3c2=O)cc1	i
O=C(c1ccc2cc[nH]c2c1)N1CCC(Cc2nncn2CC2CC2)C1 (stereo not drawn)	i
COCCN(Cc1ccc(C)cc1)Cc1ccc(C#N)cc1	i
O=C(c1ccco1)N1CCN(C(=O)C2CN(S(=O)(=O)C3CC3)CC23CCCCC3)CC1 (stereo not drawn)	i
Cc1oc(C(O)c2ccccc2)nc1C(=O)N1CCC(n2c(=O)[nH]c3ccccc32)CC1 (stereo not drawn)	-18%[44.1 µM]
CCCNC(=O)N(C1CCOCC1)C1CCN(C(=O)Nc2c(F)cccc2F)CC1	-9%
Cc1cn(CCn2ccnc2-c2cccc(C(C)N(C)C)c2)nn1 (stereo not drawn)	-1%
CN(C)C1CCN(C(=O)C2(N(C)CCc3ccccc3)Cc3ccccc3C2)C1 (stereo not drawn)	5µM*
COc1ccc(C(=O)c2cn(Cc3ccccc3OC)c3cc4c(cc3c2=O)OCO4)cc1	-3%
COc1cccc(-c2cc(C3CCN(C(=O)Nc4ccc(F)cc4)CC3)[nH]n2)c1	5.6µM*
COCCNC(=O)c1cc(C2CC2)nc2c1c(C1CCCNC1)nn2C (stereo not drawn)	12%
CC(C)C[C@@H]1N[C@H](C(=O)N2CCN(C)CC2)Cc2cn(Cc3ccccn3)c3cccc1c23	i
O=C([C@@H]1C[C@H](Oc2ccccc2)CN1C(=O)C1CCCC1)N1CCOCC1	6%
FC(F)(F)c1ccc2nc([C@H]3CCN(Cc4ncc[nH]4)C3)[nH]c2c1	i
CC(=O)c1cccc(C(=O)N2CCC3(CC2)NC(=O)N(Cc2ccc(C)cc2)C3=O)c1	i
CC(C)NC(=O)N1CNC(=O)C12CCN(C(=O)CN)CC2	1%
Cc1ncccc1C(=O)NCC(=O)N1CCCCCNC(=O)CC1c1ccccc1 (stereo not drawn)	14%
SMILES	Pf Dd2 growth
COc1ccc(N2Cc3c(NCCOc4ccccc4)ncnc3N(C)CC2=O)cc1	-18%
Cc1cnc(C2CCOCC2)n1C1CCCN(C(=O)COc2ccc(F)cc2)C1 (stereo not drawn)	i
Cc1ccc(C(=O)N(Cc2ccco2)Cc2sccc2C)cc1	-6%
COCCNC(=O)c1ccc(OC2CCN(CC3CCOC3)CC2)c(Cl)c1 (stereo not drawn)	-11%
C[S+](=O)([O-])c1ccc(-c2nc(C(=O)N3CCN(c4ncccn4)CC3)n3ccncc23)cc1	11µM*
COC(=O)c1ccc(Cl)cc1NC(=O)N1CC(C)Oc2ccccc21 (stereo not drawn)	-25%
COc1cccc(C(=O)N2CCC(N3C[C@H](O)C[C@H]3C(=O)N3CCc4ccccc43)CC2)c1	2.5µM*
O=C(NCc1cccc(C(F)(F)F)c1)C1CN(c2cccc(Cl)c2)C(=O)N1 (stereo not drawn)	i
CN(C)c1ccc(CN2CC[C@H](c3nnc(-c4ccco4)o3)C2)cc1	i
COc1cccc(CNC(=O)CN2CCCc3nc(C4CC4)ncc3C2=O)c1OC	-8%
COc1ccc(CN2C(=O)COC[C@H]2C(=O)Nc2ccc(F)c(F)c2)cc1OC	11%
CCOc1ccc(C2C(C(=O)Nc3ccccc3)=C(C)Nc3nc(-c4ccccc4Cl)nn32)cc1OC (stereo not drawn)	8.9µM*
CC1=C(C(=O)Nc2ccc(C)cc2C)C(c2ccc[nH]2)n2ncnc2N1 (stereo not drawn)	29%
CCOc1ccc(NC(=O)NC(C)c2c(-n3cccc3)sc(C)c2C)cc1 (stereo not drawn)	-23%
COc1ccc(C(CC(=O)NCCc2ccc(OC)c(OC)c2)c2c[nH]c3ccccc23)c(OC)c1 (stereo not drawn)	11µM*
Cc1ccc(NC(=O)c2c(C)oc3ccc(O)c(CN4CCCCCC4)c23)cc1	0.63µM*
CCOc1ccc(C(=O)Nc2ccc3nc(N(CC)CC)cc(C)c3c2)cc1	-8%
Cc1nc2c(c(NCCc3nc(C)c(Cl)s3)n1)CCNCC2	-10%
COc1ccc(CC(=O)NC2CCN(c3cc(-c4ccc(Cl)cc4)[nH]n3)C2)cc1OC (stereo not drawn)	7.9µM*
CCN1C(=O)CCC2(C(=O)NC3CCCC3)CCCC=C12 (stereo not drawn)	-13%
Cc1ccc(Nc2nnc(-c3ccc(C)c(S(=O)(=O)N4CCN(C)CC4)c3)c3ccccc23)c(C)c1	7.9µM*
O=C(O)CCC(=O)N1Cc2ccccc2CC2(CCCN(Cc3cccnc3)C2)C1 (stereo not drawn)	8%
c1ccc(CNC[C@H]2Cn3c(-c4ccc5c(c4)OCCO5)cnc3CO2)cc1	11µM*
COc1ccc(CNC(=O)c2cc(Nc3ccc(OC)cc3OC)nc3ccccc23)cc1	8%
O=C(Nc1ccc2c(N3CCCC3)ncnc2c1)c1ccc(Cl)cc1	2.8µM*
SMILES	Pf Dd2 growth
CN(C)C[C@@H]1CN(Cc2ccccc2)C[C@H]1NC(=O)c1ccncc1	16%
Cc1ccc(NC(=O)N2CCCC(c3nnc(CN(C)C)n3C)C2)cc1C (stereo not drawn)	-17%
COCCN1C(=O)c2ccccc2C(C(=O)Nc2nc(C)c(C)s2)C12CCCCC2 (stereo not drawn)	3.5µM*
Cc1ccnc(CC(C)N(C)C(=O)c2cc(-c3cnn(C)c3)nc3ccccc23)c1 (stereo not drawn)	2%
O=C1CC2CCN(C(=O)c3ccc(C(F)(F)F)cc3)CC2CCN1 (stereo not drawn)	16%
Fc1ccc(CN2CCOC[C@H]2c2ncc(-c3ccc(Cl)s3)[nH]2)cc1	11µM*
COc1cccc(NC(=O)Cn2c(C)cc3nc4n(c(=O)c32)CCCC4)c1	i
O=C(CCc1cc2ccccc2[nH]c1=O)NCCN1CCc2ccccc2C1	3.2µM*
COc1cccc(C2C(C(=O)Nc3ccccc3)=C(C)Nc3nc(-c4ccccc4)nn32)c1OC (stereo not drawn)	i
Cc1ccc(OCc2nc(C3CCN(C(=O)c4ccncc4)CC3)no2)cc1	i
COc1ccc(C(=O)NC2CCN(c3cc(-c4ccccc4)[nH]n3)CC2)c(C)c1	i
CCc1cccc2c(C(CC(=O)NCCc3ccc(OC)c(OC)c3)c3cccc(OC)c3)c[nH]c12 (stereo not drawn)	-16%
Cc1cc(C(=O)N[C@H](C)c2c(-c3ccc(F)cc3)noc2C(=O)O)c(C)o1	13%[44.1 µM]
O=C1c2c(nc(CNc3ccc(F)cc3)n2Cc2ccccc2)NCCN1CCN1CCCCC1	i
CN(C)C(=O)c1ccc(OC2CCN(C(=O)c3ccc(F)cc3F)CC2)nc1	-13%
Cc1onc(-c2ccccc2)c1C(=O)N1CCCC2(CCOC2)C1 (stereo not drawn)	8%

Bioassay records as filed in PubChem BioAssay.
